A selection: hits, their analogues and other compounds. The true share with any hit is near 2.1%.
TDP-43 yeast inh: TDP-43 toxicity inhibition in yeast; TDP-43 expressing yeast growth rescue, BacTiter-Glo, 24 h; Potency, µM (top dose mostly 46.1 µM), for the others: top-dose growth rescue (activation), usual class: activators; 1.8% of 410,000 active; also: % of control where 0% means no effect; nearly all actives have a fitted effect of over 50% in size
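Growth rescue of TDP-43-toxic yeast measured as ATP luminescence (BacTiter-Glo). Cells grown to mid-log in raffinose, induced in galactose at OD600=0.02, exposed to compound 24 hr at 30 deg C.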
FUS suppressor: FUS proteinopathy suppression in yeast. Potency, µM (doses to about 76.6 µM), most hits filed as activators. 0.24% of 390,000 active. S. cerevisiae FUS-expressing, growth rescue, OD600, 24 h;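 also: plate controls were DMSO vehicle for no effect and reference control for full effect; nearly all actives have a fitted effect of over 55% in size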
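Galactose (2%) drives FUS expression in yeast precultured in raffinose; seeding density OD 0.005. Test compounds incubated 24hr at 30C and 99% humidity before absorbance at 600 nm was measured.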
Abeta rescue: compounds reversing amyloid beta toxicity in yeast. yeast expressing A-beta42, growth rescue, OD600, 48 h; response scale: 0% DMSO, 100% iron-clioquinol control. Potency, µM (top dose mostly 46.1 µM), most hits filed as activators. 0.063% of 410,000 active; also: nearly all actives have a fitted effect of over 55% in size
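Yeast A-beta toxicity model in growth medium with pinned compounds, 48 h at 30 C; growth read as absorbance at 600 nm. Normalized to FeCl3/clioquinol equimolar mix (positive) and DMSO (negative).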
aSyn yeast inh: alpha-synuclein toxicity inhibition in yeast | Yeast expressing alpha-synuclein, growth rescue, BacTiter-Glo, 24 h | Potency, µM (titrated, usually from 46.1 µM), for inactives: at the top dose growth rescue (activation), usual class: activators | 0.14% of 370,000 active; also: % of control where 0% means no effect; nearly all actives have a fitted effect of over 65% in size
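Screening used galactose-induced yeast with toxic alpha-synuclein levels, exposed to compound for 24 hr at 30 deg C. Cell growth, read with BacTiter-Glo luminescence, gave the measured signal.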
An asterisk follows results filed as active; i = inactive; ? = inconclusive; . = no result given; [ ] = another dose, or the depositor's remark. Calls follow the shape of the dose curve; as a rule, active = well fitted curve in the direction sought with a large enough effect; inconclusive = small, poorly fitted or top-dose-only effect, or another doubt; inactive = no such curve, though single readings can be large; an effect the other way counts as inactive or inconclusive. Potency is read from the fitted curve at half-maximal effect.

SMILES | TDP-43 yeast inh | FUS suppressor | Abeta rescue | aSyn yeast inh
O=[N+]([O-])/C=C/c1cn(Cc2ccccc2)c2ccccc12 | 10µM* | i | i | 1%
CCCCCCCCN1C(=O)[C@@H](CC(=O)NCCCN2CCCC2=O)C[C@@]2(C(=O)OC)C1=C[C@H](C(C)C)O[C@@H]2C1CC1 | . | 18µM* | . | .
CSc1nc(C)c(Oc2ccccc2)c(=O)n1C | 13% | i | i | -3%
O=C(c1cccs1)n1cc(C(=S)N2CCOCC2)c2ccccc21 | 20µM* | i | i | .
COc1cccc(NC2=NCCCCC2)c1 | -3% | i | i | 2%
O=C(COC(=O)c1cccc(Oc2ccccc2)c1)NCc1ccco1 | 16µM* | i | ? | 16%
O=C(NCc1ccccc1)c1cc2ccc3cccnc3c2[nH]1 | 0% | i | i | .
CCn1c(=O)c2cc(C(=O)N(C)c3ccc(OC)cc3OC)sc2c2ccccc21 | 19% | 2µM* | i | -1%
COC(=O)N1C(=O)[C@](c2ccc(Cl)cc2)(C(C)C)N1C(=O)OC | 35µM* | i | i | 6%
COc1ccc(/C(N)=N/OC(=O)c2ccc3c(c2)OCO3)cc1 | 5.6µM* | i | i | -7%
Cn1c(=O)c(Sc2ccccc2)c(O)c2ccccc21 | 13µM* | i | i | -6%
COc1cc2c(cc1OC)-c1nnc(-c3ccco3)n1C1(CCCC1)C2 | -3% | i | i | 17%
COc1ccc(OC)c2sc(N3CCN(C(=O)C(C)(C)C)CC3)nc12 | 22µM* | i | i | .
COC(=O)[C@]12CCCCC=C1N(CCc1ccc(OC)c(OC)c1)C(=O)[C@H](CC(=O)NCc1cccc(C(F)(F)F)c1)C2 | 1% | 4.5µM* | i | 3%
Cc1ccc(-n2nnnc2SCC(=O)NCCc2ccccc2)cc1C | 22µM* | i | i | .
S=C(NCc1ccccc1)N1CCc2ccccc2C1 | 11µM* | i | i | 3%
O=C(NN1CCN(Cc2ccccc2)CC1)c1ccc(N2CCOCC2)c([N+](=O)[O-])c1 | 0%[0.397 µM] | i | i | 0%
COc1cccc(N2CCN(C3CC(=O)N(c4ccc(F)c(Cl)c4)C3=O)CC2)c1 (stereo unspecified) | 13µM* | i | i | -7%
CCOc1ccc(/C=N/NC(=S)NC2CC3C=CC2C3)cc1 (stereo unspecified) | 16% | i | 7.9µM* | -10%
O=C(Nc1nc2c(ccc3ccccc32)s1)c1ccco1 | 5.6µM* | ? | i | -1%
Fc1ccc(-c2nc3c4ccccc4ccn3c2Cc2cccc(Cl)c2)cc1 | 14µM* | i | i | 17%
COc1ccc(N2CCN(C(CNC(=O)C(=O)NCCc3c[nH]c4ccccc34)c3ccco3)CC2)cc1 (stereo unspecified) | 8% | i | i | 3%
O=C1COc2ccc(C(=O)CCl)cc2N1 | 5%[1.82 µM] | i | i | -20%
S=C(NCc1ccco1)Nc1ccc(Br)cc1Cl | 7%[9.22 µM] | i | i | -89%
Cc1cc(C)c(C#N)c(SCc2ccc([N+](=O)[O-])cc2)n1 | 10% | i | i | 0%
SMILES | TDP-43 yeast inh | FUS suppressor | Abeta rescue | aSyn yeast inh
COc1ccc2c(c1)CC[C@@H]1[C@@H]2CC[C@]2(C)[C@@H](C(C)=O)C[C@@H]12 | 3% | i | i | 9%
O=C(Cc1ccccc1)NCCn1ccc2ccccc21 | ? | i | i | -2%
CCc1nnc(NC(=O)[C@@H](NC(=O)c2ccc(OC)cc2)C(C)C)s1 | -8% | i | i | 3%
c1csc(Cn2c(-c3cccs3)nc3ccccc32)c1 | 13µM* | i | i | -16%
Cc1ccc(C)c(NC(=O)C(OC(=O)c2cnc(C)cn2)c2ccccc2)c1 (stereo unspecified) | 23% | i | i | 4%
c1cncc(-c2nc(-c3cccs3)cs2)c1 | 10% | i | i | 2%
CCOC(=O)c1cnc(-n2cc(C)cn2)nc1Nc1ccccc1OCC | 20µM* | i | i | -15%
CC1(C(=O)NC(=S)N(CCC#N)c2ccccc2)CC1(Cl)Cl (stereo unspecified) | 11% | i | i | -2%
O=S(=O)(NCc1ccccc1)c1ccc(-c2cnc(C3CC3)o2)cc1 | 5% | i | i | 4%
CC(C)c1ccc(Nc2c(-c3ccccc3O)nc3cnccn23)cc1 | 25µM* | i | i | .
O=C(CSc1ccc(-c2ccc(F)cc2)nn1)N1CCCc2ccccc21 | 22µM* | i | i | 4%
CCN(CC)C(=O)[C@H]1C[C@H](CC(=O)NCC23CC4CC(CC(C4)C2)C3)C(=O)N2CCc3c([nH]c4cc(-c5ccco5)ccc34)[C@]12C | 20% | i | i | 1%
Cc1cccc(N=C2NN=C(c3c(C)[nH]c4ccccc34)CS2)c1 | 2% | 11µM* | i | -3%
CCCCCCSc1cc(-c2nc3cnccn3c2NCCCC)ccc1OC | 0% | ? | i | -64%
O=C(c1cccc(C(F)(F)F)c1)N1CCOc2ccccc21 | 14µM* | i | i | -1%
Cc1ccc(-c2c3c(=O)n(C)c(=O)n(C)c3c3c(-c4cccc(C)c4)nc4ccccc4n23)cc1 | ? | i | i | .
CS(=O)(=O)N1Cc2ccccc2CC1C(=O)OCC(=O)NCc1ccccc1 (stereo unspecified) | 8% | . | i | 4%
COc1ccc(-c2ccc3c(c2)S(=O)(=O)c2cccc(C(=O)N4CCN(c5c(Cl)cncc5Cl)CC4)c2C3=O)cc1OC | 3% | ? | i | -1%
CC(=O)n1c(-c2ccccc2)c(-c2ccccc2)n(C)c1=O | 13µM* | i | i | -7%
Cc1ccc2c(c1)C(c1ccc(F)cc1)N(C(=O)C1CC1)CC(=O)N2 (stereo unspecified) | 29% | i | i | -1%
COc1ccccc1CN1CC(C(=O)NCCCc2ccc(F)cc2)CCC1=O (stereo unspecified) | -4% | 16µM* | i | -2%
O=C(CSc1ccc2ccccc2n1)NC1CC1 | -19% | . | i | 14%
N#Cc1ccc(N2CCCNCC2)nc1 | 6% | i | i | -1%
Cc1ccccc1N=Cc1ccc[nH]1 | ? | i | i | 0%
CC1CCCCC1NC(=S)Nc1ccc(SC(F)F)cc1 (stereo unspecified) | 20µM* | i | ? | -29%
COc1ccc(NS(=O)(=O)c2ccc3oc4ccccc4c3c2)cn1 | ? | i | i | 22µM*
